Records with an inconclusive call do not appear. A call without a number means that no potency is given here. Active and inactive are the calls of the source. The call rests on the fitted dose curve; in most records, active means well fitted inhibition curve with a large enough effect; inconclusive means small, poorly fitted or top-dose-only effect; inactive means no such curve, though single readings can be large or run the other way.
Assay: qHTS assay for measurement of the activity of small molecule inhibitors on Zika virus induced Caspase-3 activity in human iPSC derived neural progenitor cells (hNPCs) (AID 1224857); further: nearly all actives have a fitted effect of over 65% in size
Conditions: hNPCs ZIKV-induced caspase-3/7, Caspase-Glo luminescence, 6 h; series mostly up to 45.7 µM
Source text: National Center for Advancing Translational Sciences [NCATS]
Johns Hopkins University School of Medicine
Increase in the Caspase-3 activity indicates an activation of apoptosis cell death pathway caused by Zika virus infection in certain types of neuronal cells including human neural progenitor cells (hNPCs), astrocytes, and astrocytoma cell line (SNB-19). This cell-based caspase-3 activity assay measures the increased caspase-3 activity in the human iPSC derived neural progenitor cells (hNPCs) after a 6-hour Zika virus infection with a luminescence readout. A decrease in the luminescence signal in this assay by small molecule treatment indicates an inhibitory effect of that small molecule on the Zika virus induced caspase-3 activity that may correlate with its effect on reduction of Zika virus caused cell death.
The medium for hNPCs consists of DMEM/F12, N2 supplement (ThermoFisher, Cat.# 17502048), NEAA (ThermoFisher, Cat. # 11140050), 2 ug/ml heparin, 2 uM cyclopamine, and B27 (ThermoFisher, Cat. # 17504044). A Caspase-Glo 3/7 assay kit (catalog number G8092; Promega, Madison, WI) was used to detect caspase-3 activity induced by Zika virus infection in human cells. The reagent mixture was reconstituted as described in the protocol from the manufacturer. Polystyrene tissue culture treated and PDL coated white plates were obtained from Greiner Bio-One (Monroe, NC). Cells were seeded in 384- or 1536-well assay plates and cultured at 37 C with 5% CO2 for 16 to 20 hours. The typical cell seeding density in the 1536-well plate assay is 350 cells/well in 3 ul medium for hNPCs in tissue culture treated plates. Compounds were added to cells and incubated for one hour before addition of ZIKV solution to cells (2 FFU/cell). After incubation at 37 C with 5% CO2 for 6 hours, the reagent mixture of Caspase-Glo 3/7 assay kit was added to each well, followed by incubation at room temperature for 30 minutes. The luminescence intensity of the assay plates was measured using a ViewLux plate reader (PerkinElmer). Data were normalized by using the cell-containing wells without ZIKV as a negative control (0% induction of caspase 3/7 activity) and wells containing ZIKV infected cells (Caspase-3 activity induced) as a positive control (100% induction of caspase 3 activity). The percentage inhibitions of the increased Caspase-3 activity by small molecule inhibitors were then calculated.
Potency means the concentration at half of the fitted maximal effect.

Row | SMILES | Potency
1 | O=C(CCOCCOCCOCCOCCC(=O)Nc1c(I)cc(I)c(C(=O)O)c1I)Nc1c(I)cc(I)c(C(=O)O)c1I | inactive
2 | CCCCCC(=O)O[C@]1(C(C)=O)CC[C@H]2[C@@H]3CCC4=CC(=O)CC[C@]4(C)[C@H]3CC[C@@]21C | inactive
3 | CCOc1c(N2CCOCC2)cnn(C)c1=O | inactive
4 | CCC(CN)=C(c1ccccc1)c1ccccc1 | inactive
5 | CC(C)(C)c1ccc(O)c(O)c1 | 35.5 µM (active)
6 | O=C(Nc1ccc(Cl)cc1)Nc1ccc(Cl)c(Cl)c1 | inactive
7 | CC(C)C(=O)OCc1cccc(OC(=O)[C@@H]2N3C(=O)[C@@H](NC(=O)Cc4ccccc4)[C@H]3SC2(C)C)c1 | inactive
8 | CC(=O)N(CC(O)CO)c1c(I)c(C(=O)NCCO)c(I)c(C(=O)NCC(O)CO)c1I (stereo not given) | inactive
9 | CN1C(=O)c2ccccc2C1=O | inactive
10 | CCCCCCCCCCCCCCCCCCNC(=O)OC1CCN(C(=O)OC[C@H](COC(=O)N(Cc2cccc[n+]2CC)C(=O)c2ccccc2OC)OC)CC1 | inactive
11 | CC(=O)O[C@H]1CC[C@@]2(C)C(=CC[C@@H]3[C@@H]2CC[C@]2(C)C(C(C)=O)=CC[C@@H]32)C1 | inactive
12 | Cc1ccc(C(=O)C(=O)O)cc1C | inactive
13 | COC(=O)c1cc(Cl)ccc1OC | inactive
14 | CCCCCC1Nc2cc(C(F)(F)F)c(S(N)(=O)=O)cc2S(=O)(=O)N1 (stereo not given) | inactive
15 | CCS(=O)(=O)c1ccc(OC)c(C(=O)OC)c1 | inactive
16 | CC(=O)OCC(=O)Nc1cc(C#N)cc(NC(=O)COC(C)=O)c1Cl | inactive
17 | O=C1Nc2ccccc2C1(c1ccc(O)cc1)c1ccc(O)cc1 | inactive
18 | COC(=O)c1ccc(NC(C)=O)cc1OC | inactive
19 | C/C=C(/C(=C/C)c1ccc(OC(C)=O)cc1)c1ccc(OC(C)=O)cc1 | inactive
20 | CN1Cc2cc(C(=O)N3CCC(C4CCNCC4)CC3)ccc2NC(CC(=O)O)C1=O (stereo not given) | inactive

Row | SMILES | Potency
21 | CCN(CC)CC(=O)Oc1ccc(NC(C)=O)cc1 | inactive
22 | CC(C)(C)NCC(O)COc1ccccc1OCC1CCCO1 (stereo not given) | inactive
23 | O=C1Nc2cc(Cl)ccc2Oc2ccccc21 | inactive
24 | Nc1c2ccccc2nc2ccccc12 | inactive
25 | CC(C)NC(=O)c1ccc(C=O)cc1 | inactive
26 | O=C(Oc1ccccc1)c1ccccc1O | inactive
27 | O=C(NO)c1ccccc1 | inactive
28 | COC(=O)c1cc(Cl)ccc1NS(=O)(=O)C(F)(F)F | inactive
29 | C#Cc1ccc(-c2ccccc2F)cc1 | inactive
30 | CCOC(=O)C(=O)CCCCCCl | inactive
31 | COc1cccc2c1[C@@H]1CN(CCCCn3c(=O)[nH]c4c(sc5ncc(-c6ccccc6)nc54)c3=O)C[C@@H]1CO2 | inactive
32 | O=C(COCCOCCOCC(=O)Nc1c(I)cc(I)c(C(=O)O)c1I)Nc1c(I)cc(I)c(C(=O)O)c1I | inactive
33 | C[C@H]1C[C@H](O)c2ccsc2S1(=O)=O | inactive
34 | C[N+](C)(C)CCO | inactive
35 | Nc1ccc(C(=O)OCC(O)CO)cc1 (stereo not given) | inactive
36 | COc1cc(NS(=O)(=O)c2ccc(N)cc2)nc(C)n1 | inactive
37 | O=c1[nH]sc2cc(Cl)ccc12 | inactive
38 | CC(C(=O)O)c1ccc(/C=C2\CCCCC2=O)cc1 (stereo not given) | inactive
39 | Cc1cc(O)c(C)c(C)c1O | inactive
40 | CN1CCC(Nc2ncc3ncnc(Nc4ccc(F)c(Cl)c4)c3n2)CC1 | inactive
